From PubChem BioAssay (EPA / NIEHS)
Active and inactive are the calls of the source. The calls were made as follows: active = hit-call score of the fitted dose curve at least 0.9, where 1 is the maximum; inactive = score below 0.9.

What follows are molecules tested on E-selectin (Homo sapiens) (UniProt P16581) (assay: BSK_SAg_Eselectin: BioMAP Diversity Plus: SAg Assay for Eselectin Biomarker Activity (AID 2283091)). Conditions: primary human HUVEC with PBMC; actives raise or lower the signal.
Outline: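 Cell-surface E-selectin is read by ELISA at 24 h in the SAg co-culture of HUVEC and PBMC. Curves are fitted in both directions relative to DMSO. Parallel SRB total-protein staining tracks overt toxicity.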

Sequence of E-selectin (Homo sapiens) (P16581 whole entry, looked up): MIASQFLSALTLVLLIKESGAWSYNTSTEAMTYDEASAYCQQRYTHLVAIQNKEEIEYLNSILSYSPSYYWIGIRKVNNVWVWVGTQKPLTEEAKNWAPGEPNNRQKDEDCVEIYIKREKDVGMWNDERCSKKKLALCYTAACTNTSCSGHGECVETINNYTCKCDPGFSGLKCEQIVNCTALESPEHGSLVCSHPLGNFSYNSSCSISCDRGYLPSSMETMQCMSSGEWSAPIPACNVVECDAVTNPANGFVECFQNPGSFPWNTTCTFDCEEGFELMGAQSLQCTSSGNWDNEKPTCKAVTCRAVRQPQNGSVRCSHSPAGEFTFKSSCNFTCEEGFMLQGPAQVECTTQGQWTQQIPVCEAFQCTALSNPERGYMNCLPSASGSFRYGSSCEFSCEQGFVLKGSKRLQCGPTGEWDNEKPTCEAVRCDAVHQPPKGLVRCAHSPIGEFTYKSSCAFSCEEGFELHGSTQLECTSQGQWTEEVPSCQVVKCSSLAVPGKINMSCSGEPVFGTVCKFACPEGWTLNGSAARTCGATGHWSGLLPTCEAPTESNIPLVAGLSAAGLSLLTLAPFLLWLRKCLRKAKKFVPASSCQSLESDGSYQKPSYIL

Structure (SMILES) | outcome | AC50
COCc1cnc(C2=NC(C)(C(C)C)C(=O)N2)c(C(=O)O)c1 (stereo not drawn) | inactive | –
N#Cc1c[nH]cc1-c1cccc2c1OC(F)(F)O2 | inactive | –
CCCCOCN(C(=O)CCl)c1c(CC)cccc1CC | – | 18.9 µM (active)
Cc1cnc(C2=NC(C)(C(C)C)C(=O)N2)c(C(=O)O)c1 (stereo not drawn) | inactive | –
COC(=O)NS(=O)(=O)c1ccc(N)cc1 | inactive | –
CCCC(=NOCC)C1=C(O)CC(CC(C)SCC)CC1=O (stereo not drawn) | inactive | –
COCC(=O)N(c1c(C)cccc1C)C(C)C(=O)OC (stereo not drawn) | inactive | –
N#Cc1c(Cl)cccc1Cl | inactive | –
Clc1cccc(C(Cl)(Cl)Cl)n1 | inactive | –
Nc1c(Cl)c(F)nc(OCC(=O)O)c1Cl | inactive | –
CCCCC(C#N)(Cn1cncn1)c1ccc(Cl)cc1 (stereo not drawn) | inactive | –
CCOP(=S)(OCC)Oc1nc(Cl)n(C(C)C)n1 | inactive | –
CCSC(=O)N1CCCCCC1 | inactive | –
CC1(C)CCC(=Cc2ccc(Cl)cc2)C1(O)Cn1cncn1 (stereo not drawn) | inactive | –
Cc1cc(C)nc(Nc2ccccc2)n1 | – | 20 µM (active)
CCNC(=O)NC(=O)C(C#N)=NOC | inactive | –
CNC(=O)N(C)c1nnc(C(C)(C)C)s1 | inactive | –
CS(=O)(=O)c1ccc(C(=O)C2C(=O)CCCC2=O)c([N+](=O)[O-])c1 | inactive | –

Structure (SMILES) | outcome | AC50
CCOP(=O)(OCC)Oc1nc(Cl)c(Cl)cc1Cl | inactive | –
CC1(C)C(C=C(Cl)Cl)C1C(=O)OC(C#N)c1cccc(Oc2ccccc2)c1 (stereo not drawn) | inactive | –
CC(C)N1C(=O)c2ccccc2NS1(=O)=O | inactive | –
N#CN=C1SCCN1Cc1ccc(Cl)nc1 | inactive | –
COc1cc(OC)nc(NC(=O)NS(=O)(=O)c2ncccc2OCC(F)(F)F)n1 | inactive | –
O=C(O)c1c(Cl)ccc2cc(Cl)cnc12 | inactive | –
CC(C)Nc1nc(Cl)nc(NC(C)C)n1 | – | 4.2 µM (active)
CN/C(=N\[N+](=O)[O-])NCc1cnc(Cl)s1 | inactive | –
O=c1n(Cl)c(=O)n(Cl)c(=O)n1Cl | inactive | –
CC(C)NC(=O)N1CC(=O)N(c2cc(Cl)cc(Cl)c2)C1=O | inactive | –
CCN(CC)c1nc(C)cc(OP(=S)(OC)OC)n1 | – | 10.5 µM (active)
COc1cc(Cl)c(OC)cc1Cl | inactive | –
Clc1nc(Cl)nc(Nc2ccccc2Cl)n1 | inactive | –
COP(=S)(OC)Oc1ccc([N+](=O)[O-])c(C)c1 | – | 29.6 µM (active)
CC(C)Oc1cccc(NC(=O)c2ccccc2C(F)(F)F)c1 | inactive | –
CO/N=C(/C1=NOCCO1)c1ccccc1Oc1ncnc(Oc2ccccc2Cl)c1F | – | 12.7 µM (active)
C=C(C)CN(CC)c1c([N+](=O)[O-])cc(C(F)(F)F)cc1[N+](=O)[O-] | – | 33.7 µM (active)
CCNP(=S)(OC)O/C(C)=C/C(=O)OC(C)C (stereo not drawn) | inactive | –

These molecules were tested on Monokine induced gamma interferon (MIG), CXCL9 (gene 4283) (assay: BSK_SAg_MIG: BioMAP Diversity Plus: SAg Assay for Monokine induced gamma interferon (MIG) Biomarker Activity (AID 2283092)). Conditions: primary human HUVEC with PBMC; actives raise or lower the signal.
Outline: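 Measures CXCL9 protein by ELISA in a human vascular primary-cell co-culture (umbilical vein endothelium with PBMC) 24 h after chemical addition. Activity is scored up or down from the DMSO control.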

Structure (SMILES) | outcome | AC50
COCc1cnc(C2=NC(C)(C(C)C)C(=O)N2)c(C(=O)O)c1 (stereo not drawn) | inactive | –
N#Cc1c[nH]cc1-c1cccc2c1OC(F)(F)O2 | inactive | –
CCCCOCN(C(=O)CCl)c1c(CC)cccc1CC | – | 33.9 µM (active)
CCCC(=NOCC)C1=C(O)CC(CC(C)SCC)CC1=O (stereo not drawn) | inactive | –
COCC(=O)N(c1c(C)cccc1C)C(C)C(=O)OC (stereo not drawn) | inactive | –
N#Cc1c(Cl)cccc1Cl | inactive | –
Clc1cccc(C(Cl)(Cl)Cl)n1 | inactive | –
Nc1c(Cl)c(F)nc(OCC(=O)O)c1Cl | inactive | –
CCCCC(C#N)(Cn1cncn1)c1ccc(Cl)cc1 (stereo not drawn) | inactive | –
CCOP(=S)(OCC)Oc1nc(Cl)n(C(C)C)n1 | inactive | –
CCSC(=O)N1CCCCCC1 | inactive | –
CC1(C)CCC(=Cc2ccc(Cl)cc2)C1(O)Cn1cncn1 (stereo not drawn) | inactive | –
Cc1cc(C)nc(Nc2ccccc2)n1 | inactive | –
CNC(=O)N(C)c1nnc(C(C)(C)C)s1 | inactive | –
CCOP(=O)(OCC)Oc1nc(Cl)c(Cl)cc1Cl | inactive | –
CC1(C)C(C=C(Cl)Cl)C1C(=O)OC(C#N)c1cccc(Oc2ccccc2)c1 (stereo not drawn) | inactive | –

Structure (SMILES) | outcome | AC50
CC(C)N1C(=O)c2ccccc2NS1(=O)=O | inactive | –
N#CN=C1SCCN1Cc1ccc(Cl)nc1 | inactive | –
COc1cc(OC)nc(NC(=O)NS(=O)(=O)c2ncccc2OCC(F)(F)F)n1 | inactive | –
O=C(O)c1c(Cl)ccc2cc(Cl)cnc12 | inactive | –
CC(C)Nc1nc(Cl)nc(NC(C)C)n1 | inactive | –
CN/C(=N\[N+](=O)[O-])NCc1cnc(Cl)s1 | inactive | –
O=c1n(Cl)c(=O)n(Cl)c(=O)n1Cl | inactive | –
CC(C)NC(=O)N1CC(=O)N(c2cc(Cl)cc(Cl)c2)C1=O | inactive | –
CCN(CC)c1nc(C)cc(OP(=S)(OC)OC)n1 | inactive | –
COc1cc(Cl)c(OC)cc1Cl | inactive | –
Clc1nc(Cl)nc(Nc2ccccc2Cl)n1 | inactive | –
COP(=S)(OC)Oc1ccc([N+](=O)[O-])c(C)c1 | inactive | –
CC(C)Oc1cccc(NC(=O)c2ccccc2C(F)(F)F)c1 | inactive | –
CO/N=C(/C1=NOCCO1)c1ccccc1Oc1ncnc(Oc2ccccc2Cl)c1F | – | 34.7 µM (active)
C=C(C)CN(CC)c1c([N+](=O)[O-])cc(C(F)(F)F)cc1[N+](=O)[O-] | inactive | –
CCNP(=S)(OC)O/C(C)=C/C(=O)OC(C)C (stereo not drawn) | inactive | –
